“And” between values parts separate entries of the source, which are not always exact repeats. Equal entries are not always repeated. Inconclusive results are not listed. Entries that show only a call come without a potency. A number with no mark means an inactive call. The source made the active and inactive calls. The call rests on the fitted dose curve; in most records, active means well fitted curve in the direction sought with a large enough effect; inconclusive means small, poorly fitted or top-dose-only effect, or another doubt; inactive means no such curve, though single readings can be large; an effect the other way counts as inactive or inconclusive.
Tests used:
[1] = target: Cellular tumor antigen p53 (Homo sapiens) (UniProt P04637); experiment: Primary qHTS for small molecule compounds that upregulate eGFP-tagged delta133p53alpha (in N-terminal) cells. (AID 2060322); conditions: NCI-H358 eGFP-delta133p53alpha fluorescence, 24 h; activation: active compounds read high; further: nearly all actives have a fitted effect of over 75% in size; further: potency means the concentration at half of the fitted maximal effect; on activation: series mostly up to about 56 µM
Chain of Cellular tumor antigen p53 (Homo sapiens) (P04637 whole entry, looked up): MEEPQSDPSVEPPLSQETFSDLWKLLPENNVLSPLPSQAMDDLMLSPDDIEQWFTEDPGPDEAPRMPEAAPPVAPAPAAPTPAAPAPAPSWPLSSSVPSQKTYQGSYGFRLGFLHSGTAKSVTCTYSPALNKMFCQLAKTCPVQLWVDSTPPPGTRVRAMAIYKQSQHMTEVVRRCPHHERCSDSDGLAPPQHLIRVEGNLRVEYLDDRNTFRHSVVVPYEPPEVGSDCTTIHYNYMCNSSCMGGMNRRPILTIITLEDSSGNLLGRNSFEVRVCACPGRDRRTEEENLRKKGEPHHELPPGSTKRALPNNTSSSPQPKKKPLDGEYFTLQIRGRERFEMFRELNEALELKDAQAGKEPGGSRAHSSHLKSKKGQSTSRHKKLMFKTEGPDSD
Method in brief: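 NCI-H358 cells pre-induced 24 h with 10 ng/ml doxycycline to express N-terminal eGFP-delta133p53alpha, then dosed 24 h at 37C without doxycycline; fixed, Hoechst-stained, GFP intensity by laser scanning cytometry, normalized to DMSO (0%) and 57.5 uM 5-azacytidine (100%).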

[2] = target: Aldehyde dehydrogenase, mitochondrial (Homo sapiens) (UniProt P05091); experiment: qHTS for Inhibitors of the Aldehyde Dehydrogenase Family (ALDH2) Primary screen (AID 2061308); further: nearly all actives have a fitted effect of over 55% in size
[3] = target: Retinaldehyde dehydrogenase 3 (Homo sapiens) (UniProt P47895); experiment: qHTS for Inhibitors of the Aldehyde Dehydrogenase Family (ALDH1A3) Validation screen (AID 2061312); further: nearly all actives have a fitted effect of over 45% in size; further: potency means the concentration at half of the fitted maximal effect
[4] = target: Retinaldehyde dehydrogenase 3 (Homo sapiens) (UniProt P47895); experiment: qHTS for Inhibitors of the Aldehyde Dehydrogenase Family (ALDH1A3) Primary screen (AID 2061315)

Row | Structure (SMILES) | activation [1] | Potency [2] | Potency [3] | Potency [4] | Potency [1]
1 | Fc1ccc2c(CCNCc3cccc(OCC(F)(F)C(F)F)c3)c[nH]c2c1 | 3.34% | inactive | inactive | inactive | –
2 | O=C(CCCCC1CCCCC1)N1CCC(c2cnc[nH]2)CC1 | -1.91% | inactive | inactive | inactive | –
3 | CN1CCC(c2c[nH]c3ccc(NC(=O)c4ccc(F)cc4)cc23)CC1 | -11% | inactive | inactive | inactive | –
4 | COc1ccccc1N1CCN(c2ncnc3n[nH]c(Br)c23)CC1 | 20.5% | inactive | inactive | inactive | –
5 | O=C(Nc1ccc(C(F)(F)F)cn1)N1CCN(c2ncccc2C(F)(F)F)CC1 | -3.34% | inactive | inactive | inactive | –
6 | COC(=O)c1ccc2c(c1)[nH]c1ncnc(NCCCN3CCCCC3)c12 | 0.477% | inactive | 31.6 µM (active) | inactive | –
7 | COc1cc(-c2cn(C3CCc4c(F)cccc4N(CC(F)(F)F)C3=O)nn2)ccc1-n1cnc(C)c1 (stereo not given) | 6.68% | inactive | inactive | inactive | –
8 | O=C(CC1NCCC[C@H]1O)Cn1cnc2cc(Br)c(Cl)cc2c1=O (stereo not given in full) | 5.25% | inactive | inactive | inactive | –
9 | CCOC(=O)C(CCc1ccccc1)NC1CCCN2CCCC(C(=O)O)N2C1=O (stereo not given) | -9.55% | inactive | inactive | inactive | –
10 | CNC(=O)COC(=O)N1CCC(CCc2ccc(Cl)cc2)CC1 | -1.91% | inactive | inactive | inactive | –
11 | COC(=O)CC1CC(c2ccc(O)cc2)=NO1 (stereo not given) | -0.955% | inactive | inactive | inactive | –
12 | COc1cccc(CNc2ccc(S(=O)(=O)Nc3nc4ccccc4s3)cc2)c1O | -10.5% | inactive | inactive | inactive | –
13 | COc1ccc(CCc2nc3cc(-c4c(C)noc4C)ccc3n2C[C@H](C)N2CCOCC2)cc1Cl | 20.1% | inactive | inactive | inactive | –
14 | C#CCN(Cc1cc2c(=O)[nH]c(C)nc2cc1Br)c1ccc(C(=O)NCc2cccnc2)cc1 | -5.73% | inactive | inactive | inactive | –
15 | O=C(c1c2ccccc2cc2ccccc12)N1CCC(N2CCC[C@@H](C(=O)N3CCOCC3)C2)CC1 | -1.91% | inactive | inactive | inactive | –
16 | CCOc1nc2cccc(C(=O)O)c2n1Cc1ccc(-c2ccccc2-c2noc(=O)[nH]2)cc1 | 0.955% | inactive | inactive | inactive | –
17 | Cc1c(NC(=O)N2CCOCC2)ccc2c1c1ccccc1n2C(C)C | -19.1% | inactive | inactive | inactive | –
18 | Cc1occc1C(=O)n1ccnc1 | 1.43% | inactive | inactive | inactive | –
19 | Cc1ccc(Cl)cc1N(CC(=O)Nc1c(F)cccc1F)S(C)(=O)=O | 0.955% | inactive | inactive | inactive | –
20 | CC(C)(C)NCC(O)COc1cccc2c1CCCC2=O (stereo not given) | -7.64% | inactive | inactive | inactive | –

Row | Structure (SMILES) | activation [1] | Potency [2] | Potency [3] | Potency [4] | Potency [1]
21 | CC1=C(C(=O)Nc2cc(Cl)ccc2Cl)C(c2ccco2)C2=C(CCCC2=O)N1 (stereo not given) | 17.7% | inactive | inactive | inactive | –
22 | O=C(CC(c1ccccc1)c1ccccc1)N1CCN(C(c2ccccc2)c2ccccc2)CC1 | 2.86% | inactive | inactive | inactive | –
23 | CCOc1ccc(-n2c([C@@H](C)N(Cc3cccnc3)C(=O)Cc3ccc(OC(F)(F)F)cc3)nc3ncccc3c2=O)cc1 | – | inactive | inactive | inactive | 19 µM (active)
24 | O=C(NC/C=C/CN1CCN(c2cccc(Cl)c2Cl)CC1)c1ccc(-c2ccccn2)cc1 | 6.68% | inactive | inactive | inactive | –
25 | Cc1nc2n(c(=O)c1CCN1CCC(c3noc4cc(F)ccc34)CC1)CCC[C@H]2O | 9.21% and -6.21% | inactive | inactive | inactive | –
26 | Cc1[nH]cnc1C1CCN(c2nc3cccc4c3n2CCC4=O)CC1 | 1.43% | inactive | inactive | inactive | –
27 | CCOc1cc(CC(=O)NC(CC(C)C)c2ccccc2N2CCCCC2)ccc1C(=O)O (stereo not given) | -4.3% | inactive | inactive | inactive | –
28 | Cc1ccc(N2CCN(CCC3NC(=O)c4ccccc43)CC2)cc1C (stereo not given) | -7.16% | inactive | inactive | inactive | –
29 | COc1cc(-n2cnc3cc(-c4ccc(Cl)cc4)sc3c2=O)ccc1OCCN1CCCC1 | 18.1% | inactive | inactive | inactive | –
30 | COC(=O)C(Cc1ccc(OCCn2c(=O)sc3cc(C(=O)c4ccccc4)ccc32)cc1)C(=O)OC | -10.5% | inactive | inactive | inactive | –
31 | CC(C)c1ccc(-c2cc(=O)c3ccccc3o2)cc1 | -14.8% | inactive | inactive | inactive | –
32 | C[C@@H](N[C@H]1CCCC[C@@H]1NC(=O)c1ccc(Cl)cc1)c1cccc2ccccc12 | 21.5% | inactive | inactive | inactive | –
33 | COc1ccc(Oc2cc(C)c(-c3csc(NC(=O)c4ccncc4)n3)c(C)c2)cc1 | 11% | inactive | inactive | inactive | –
34 | c1ccc(C(OC2CCN(CCCc3nn[nH]n3)CC2)c2ccccc2)cc1 | -4.77% | inactive | inactive | inactive | –
35 | COc1ccc(NC(=O)c2ccc(-c3ccc(-c4nnc(C)o4)cc3C)cc2)cc1N1CCN(C)CC1 | -6.21% | inactive | inactive | inactive | –
36 | COc1cc(Nc2nc3ccccc3nc2NS(=O)(=O)c2cccc(NC(=O)c3ccc(C)c(OC)c3)c2)cc(OC)c1 | 10% | inactive | inactive | inactive | –
37 | CN1CCN(C2=Nc3ccccc3Nc3ccc(Cl)cc32)CC1 | 8.59% | inactive | inactive | inactive | –
38 | C=C[C@]1(C)C[C@@H](OC(=O)CSC2C[C@H]3CC[C@@H](C2)N3C)[C@]2(C)[C@H](C)CC[C@]3(CCC(=O)[C@H]32)[C@@H](C)[C@@H]1O (stereo not given in full) | 0.477% | inactive | inactive | inactive | –
39 | NC(=O)c1cccc2[nH]c(-c3ccc(C4CCCN4)cc3F)nc12 (stereo not given) | 0% | inactive | inactive | inactive | –
40 | Cc1ccc2[nH]c(=O)c(C3=NN(C(=O)CCC(=O)O)C(c4ccc(Br)cc4)C3)c(-c3ccccc3)c2c1 (stereo not given) | -22.4% | inactive | inactive | inactive | –

Row | Structure (SMILES) | activation [1] | Potency [2] | Potency [3] | Potency [4] | Potency [1]
41 | COc1ccc(CCN(C)CCCOc2nsc(-c3ccccc3)n2)cc1OC | 13.4% | inactive | inactive | inactive | –
42 | CC1(C)C(=O)C(C)(C)c2cc(C(=O)Nc3ccc(C(=O)O)cc3)ccc21 | -2.39% | inactive | inactive | inactive | –
43 | CC(C)[N+]1(C)C2CCC1CC(OC(=O)C(CO)c1ccccc1)C2 (stereo not given) | 3.82% | inactive | inactive | inactive | –
44 | COc1ccc(-c2nc(-c3ccc(-c4cccc(Cl)c4)o3)[nH]c2-c2ccc(OC)cc2)cc1 | -3.82% | inactive | inactive | inactive | –
45 | COc1ccccc1Oc1c(NS(=O)(=O)c2ccc(C)cn2)nc(-c2ccncc2)nc1OC | 20% | inactive | inactive | inactive | –
46 | CCc1ccc(-c2nc(CSCC(=O)NCCc3ccccc3)c(C)o2)cc1 | -12.9% | inactive | inactive | inactive | –
47 | COC(=O)c1sccc1S(=O)(=O)Nc1ccc(Nc2ccccc2)cc1OC | -5.73% | inactive | inactive | inactive | –
48 | CCOC(=O)Nc1cc(-c2ccc(C)c(NS(C)(=O)=O)c2)nn2c(C)nnc12 | 22.9% | inactive | inactive | inactive | –
49 | Cc1ccnn1-c1ccc(C(=O)N2CCN(S(=O)(=O)c3ccc(Cl)c(C(F)(F)F)c3)CC2)cc1 | -9.07% | inactive | inactive | inactive | –
50 | CCCCOc1ccc(-c2cncc(C(=O)NCc3cccnc3N3CCOCC3)c2)cc1Cl | 7.64% | inactive | inactive | inactive | –
51 | CCN(CC)C(=O)Nc1ccc(OCC(O)CNC(C)(C)C)c(C(C)=O)c1 (stereo not given) | -6.69% and 4.3% | inactive | inactive | inactive | –
52 | Nc1c(-c2ccccc2)nc(Cl)c2c(O)n[nH]c(=O)c12 | -1.91% | inactive | inactive | inactive | –
53 | CC(C)(O)c1ccc2c(c1)ncn2-c1cccc(-c2ccccc2C#N)c1 | -12.4% | inactive | inactive | inactive | –
54 | CN(CC(=O)N(Cc1ccc(C2CCCCC2)cc1)c1ccc(C(=O)O)cc1)S(=O)(=O)c1c(F)c(F)c(F)c(F)c1F | – | inactive | inactive | inactive | 6.75 µM (active)
55 | COc1ccc([C@H](Cc2ccncc2)c2ccccc2)cc1OC1CCCC1 | -2.86% | inactive | inactive | inactive | –
56 | CNC(C)C(=O)NC(C(=O)N1CCCC1C(=O)Nc1snnc1-c1ccccc1)C1CCCCC1 (stereo not given) | 11% | inactive | inactive | inactive | –
57 | O=C(Nc1cc(-c2ccccc2)nn1-c1ccccc1F)c1ccc([N+](=O)[O-])cc1 | -5.73% | inactive | inactive | inactive | –
58 | CNC(=O)c1ccccc1Nc1nc(Nc2ccc(N3CCNCC3)cc2)ncc1Cl | – | inactive | inactive | inactive | 1.35 µM (active)
59 | O=C(CCCCN1CCOCC1)Nc1ccc(-c2cccnc2)cc1 | -8.11% | inactive | inactive | inactive | –
60 | O=C(N[C@@H]1CC[C@@H](c2cccc(F)c2F)CN(CC(F)(F)F)C1=O)N1CCC(n2c(=O)[nH]c3ncccc32)CC1 | -0.477% | inactive | inactive | inactive | –
